SMARCA2 activ = activators of SMARCA2 function. MG213 cells, MMTV-luciferase reporter, dexamethasone, overnight. activation, % at 9.1 µM. hit rate 1% among 370,000; in the data active = activation above about 7.8%;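 also: 0% = vehicle wells and 100% = reference activator wells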
H9c2 protect = modulators protecting cardiomyocytes from myocardial damage | protection from H2O2 cell death, % at 20 µM | H9c2 cardiomyocytes, H2O2 injury protection, ATPLite, 2 h | hit rate 0.63% among 360,000 | AID 588492;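 active = compounds giving at least 50% protection of heart cells from peroxide-induced death in the single-dose screen, raw or plate-pattern-corrected value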;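 also: 0% = DMSO wells with peroxide and 100% = DMSO wells without peroxide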
NR2F2 inh = blocks human COUP-TFII nuclear receptor. P24468. hit rate 0.7% among 370,000. HEK293T NGFI-A luciferase reporter, luminescence. inhibition, % at 8.6 µM;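 active = inhibition above a per-plate cutoff, mean inhibition of test wells between control levels plus 3 SD, cut at about 38% in these data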;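 also: cells cotransfected with COUP-TFII expression vector driving the NGFI-A reporter; 0% = median of COUP-TF2 test wells and 100% = reporter-only cells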
GAA850 FXN act = frataxin GAA850 promoter activation; HEK293 lucGAA850 FXN promoter luciferase reporter, 24 h; percent of 10 µM SAHA response; activation, % at 6 µM; hit rate 0.56% among 360,000; AID 540364;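 active = activation above the average of all compounds screened plus 3 SD, cutoff fixed separately per campaign, cut at about 7.5% in these data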;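 also: 0% = DMSO wells and 100% = 10 µM SAHA wells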
GalR3 antag = blocks the human galanin receptor 3; O60755; HEK293 GalR3-CNG cAMP membrane potential fluorescence; galR3 body fused to GalR1 C-terminus; inhibition, % at 3 µM; hit rate 0.44% among 360,000;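 active = inhibition above the screen-wide average plus 3 SD, cut at about 13% in these data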;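 also: forskolin and galanin both at EC90 stimulate the cells; cAMP rise reported by CNG channel membrane potential dye signal; 0% = forskolin plus galanin with DMSO and 100% = forskolin alone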
Target sequence (O60755 1-299 limits assumed): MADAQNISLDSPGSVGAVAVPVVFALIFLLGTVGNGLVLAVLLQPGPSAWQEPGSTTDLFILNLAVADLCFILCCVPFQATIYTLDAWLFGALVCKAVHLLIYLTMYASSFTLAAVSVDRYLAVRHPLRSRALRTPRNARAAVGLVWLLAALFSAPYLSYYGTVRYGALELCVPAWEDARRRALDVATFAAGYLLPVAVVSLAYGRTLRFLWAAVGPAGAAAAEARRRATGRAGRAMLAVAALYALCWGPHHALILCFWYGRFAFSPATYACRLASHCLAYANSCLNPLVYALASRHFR
Gli-Sufu antag = blocks Gli-Sufu signaling in a luciferase reporter | Sufu-KO-LIGHT fibroblasts, Gli luciferase reporter luminescence | inhibition, % at 5 µM | hit rate 0.74% among 340,000;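 active = inhibition above about 55%, limit read from the data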;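 also: 0% = DMSO-treated cells and 100% = wells with medium but no cells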
SMARCA2 conf = confirmation of SMARCA2 (BRM) function activators | MG213 cells, MMTV-luciferase with dexamethasone, luminescence, overnight; MG213 cells expressing E1A, Rb sequestered; DMSO wells 0%, reference activator 100% | shares compounds with SMARCA2 activ | activation, % at 9.1 µM | hit rate 30% among 3,500;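 active = activation above its plate's cutoff, the mean activation of tested wells plus 3 SD, cut at about 7.9% in these data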
VP16 Luc act = GAL4-VP16 reporter activation counter-screen | activation, % at 9.1 µM | hit rate 41% among 3,500 | HEK293 GAL4-VP16 pG5luc reporter, luciferase luminescence; scaled: DMSO wells 0%, SAHA wells 100% | shares compounds with SMARCA2 activ;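 active = activation above the solvent-only control well mean plus 3 SD, averaged across control plates, cut at about 5.2% in these data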
Numbers without * were called inactive; x = no result given. Shown are actives, neighbours in structure and some others; about 3.4% of the full set was active somewhere.

SMILES | SMARCA2 activ | H9c2 protect | NR2F2 inh | GAA850 FXN act | GalR3 antag | Gli-Sufu antag | SMARCA2 conf | VP16 Luc act
CCOC(=O)CCCSc1nc(-c2ccc3c(c2)OCO3)cc(C(F)(F)F)c1C#N | 8.7* | -5 | 4 | 0 | -9 | 8 | 0 | 2
Cn1c(=O)c2cc(S(=O)(=O)N3CCN(Cc4ccccc4)CC3)ccc2n(C)c1=O | -4 | x | 10 | x | x | x | x | x
COc1ccc(-c2cn(-c3ccc(C)cc3)c(=O)n2CC(=O)Nc2ccc(OC)cc2OC)cc1 | 8.8* | 13 | -20 | 0 | -3 | x | -4 | 3
O=[N+]([O-])c1ccc2nc(-c3ccc(Cl)cc3)n(OCc3ccccc3)c2c1 | 11* | -13 | -46 | 4 | -9 | -57 | 7 | 11*
C/C(=N\NC(=O)c1c[nH]c2ccccc12)c1ccccn1 | 0 | 17 | -35 | 2 | -3 | -58 | x | x
O=C(NN=C1C2CC3CC1CC(Cl)(C3)C2)c1ccccn1 | 9.1* | 8 | -41 | 5 | -2 | -15 | 7 | 2
CCN1CCN(Cc2ccc(NC(=O)c3cc(NC(=O)c4cncc(-c5cccs5)c4)cc(OC)c3)cc2C(F)(F)F)CC1 | 11* | -2 | 18 | -3 | -2 | 4 | 5 | 1
COCCCNC(=O)C[C@H]1C[C@H](C(=O)N2CCOCC2)[C@@]2(CCC3CCCC3)c3[nH]c4ccc(Cl)cc4c3CCN2C1=O | 10* | -4 | -3 | 0 | -5 | 0 | 2 | 1
COC(=O)[C@]12C[C@H](CC(=O)NCCC(C)C)C(=O)N(CCC3=CCCCC3)C1=C[C@H](C(C)(C)C)O[C@@H]2C | -9 | x | -2 | x | 5 | x | x | x
C/C(=N\NC(N)=S)C1(C)CC2(CC(C)(C)OC2=O)C(=O)O1 (centres undefined) | -4 | 0 | -1 | 0 | -6 | 0 | x | x
CCOC(=O)c1c(C)[nH]c(C)c1S(=O)(=O)NCCc1ccc(SC)cc1 | 12* | -7 | 0 | 3 | -11 | -9 | -1 | 1
O=C1CCC/C(=N/NC(=O)C2CCN(S(=O)(=O)c3cccs3)CC2)C1 | 8.7* | 0 | -1 | 0 | -2 | -6 | 2 | 0
Cc1ccccc1S(=O)(=O)NC(=O)C1(C)CCN1C(=O)C1(c2ccc(Cl)cc2)CCC1 (centres undefined) | -1 | -1 | 12 | 0 | -7 | x | x | x
COC(=O)/C=C1\OCc2cc(C)ccc21 | 13* | x | -28 | x | -5 | x | 7 | 3
CCOc1cccc(C2C(C#N)=C(N)Oc3cc(C)[nH]c(=O)c32)c1OCC (centres undefined) | 0 | -20 | -13 | 0 | 5 | 11 | x | x
COC(=O)[C@]1(C#N)CC(=O)N(c2ccccc2)[C@@H]1c1ccccc1 | 0 | x | 6 | x | x | x | x | x
CC(CNC(=O)[C@@H](Cc1ccccc1)NC(=O)CC[C@H]1O[C@@H](n2ccc(=O)[nH]c2=O)[C@H](O)[C@@H]1O)c1ccccc1 (some centres undefined) | -3 | 4 | -5 | x | -7 | x | x | x
Cc1cccc(C(=O)Nc2cccc(C(=O)N/N=C/c3ccncc3)c2)c1 | 0 | 24 | -1 | 2 | -7 | 1 | x | x
COc1cccc(C(=O)N/N=C/C(Br)=C/c2ccccc2)c1 | 12* | -7 | -20 | 1 | -4 | -16 | 5 | 3
O=C(Nc1cccc2ncccc12)c1ccc([N+](=O)[O-])o1 | 15* | -13 | -15 | 0 | -9 | 12 | 8.4* | 1
COC(=O)Nc1ccc2ncn(C)c(=O)c2c1 | 9.9* | 26 | -28 | 1 | 2 | 4 | -2 | 0
CC(=O)c1cccc(-c2cnc3c(NC=O)cc(-c4ccccc4)cn23)c1 | 2 | 30 | -10 | 3 | -6 | x | x | x
O=C1C=C(c2ccc(C(=O)O)cc2)C[C@@H](c2ccc3c(c2)OCO3)C1 | 5 | 16 | -25 | 2 | -1 | 28 | x | x
CCN(CC)C(=O)CSc1nc(-c2ccccc2)cc(=O)[nH]1 | 1 | -2 | -4 | 0 | 0 | x | x | x
Cc1nc(CNS(=O)(=O)c2ccc(F)cc2)cs1 | 8.4* | 6 | -23 | 2 | -10 | 16 | -6 | 0
SMILES | SMARCA2 activ | H9c2 protect | NR2F2 inh | GAA850 FXN act | GalR3 antag | Gli-Sufu antag | SMARCA2 conf | VP16 Luc act
CC(C)C[C@@]12C(=O)N(c3cccc(Br)c3)C(=O)N1[C@H](c1ccc(Cl)cc1)[C@@H]1C(=O)N(C3CCCCC3)C(=O)[C@@H]12 | 0 | -3 | -14 | 3 | -5 | 3 | x | x
N/C(=N\OC(=O)c1ccccc1)c1ccn[nH]1 | 7 | -19 | -23 | 3 | -2 | -64 | x | x
CC1Cc2ccccc2N1C(=O)/C=C/c1cccc(F)c1 (centres undefined) | 8.2* | -8 | -28 | 5 | 1 | -102 | 5 | 9.9*
Nc1ccc2ccc(N)cc2c1 | 13* | x | -4 | x | -6 | x | 0 | 2
CCOC(=O)C(C(=O)OCC)C(C[N+](=O)[O-])c1ccccc1 (centres undefined) | 3 | 0 | 10 | 0 | -4 | -4 | x | x
COC(=O)[C@]12C[C@H](CC(=O)NCCC(C)C)C(=O)N(Cc3ccc4c(c3)OCO4)C1=C[C@H](C(C)C)O[C@@H]2C1CC1 | -3 | x | -9 | x | x | x | x | x
Cc1ccccc1NC(=O)COC(=O)c1ccc(S(C)(=O)=O)c([N+](=O)[O-])c1 | 16* | -26 | -3 | 4 | -7 | 8 | 3 | 3
N#Cc1cc2nc(O)c(O)nc2cc1[N+](=O)[O-] | -1 | 2 | 5 | -2 | x | -12 | x | x
CC(=O)Oc1ccc2c(=O)c(-c3ccccc3)coc2c1 | 10* | -2 | -10 | 6 | 0 | -66 | 3 | 5.6*
CCCc1cc(=O)oc2cc(C)cc(OCC(=O)Nc3ccccn3)c12 | 0 | 4 | -5 | -1 | -8 | 9 | x | x
CC(C)N1CCCCC(NC(=O)c2ccc(F)c(F)c2)C1=O (centres undefined) | 0 | x | -17 | x | x | x | x | x
O=C(CN1C(=O)NC2(CCc3ccccc32)C1=O)Nc1cccc(Cl)c1 (centres undefined) | -5 | -4 | -1 | -2 | 0 | 2 | x | x
O=C(CSc1nnc(-c2cnccn2)n1-c1ccccc1)Nc1ccc2cn[nH]c2c1 | 8.7* | x | -15 | x | x | x | 3 | -1
Cn1c(N)c(C(=O)COC(=O)c2ccc(Cl)c(S(=O)(=O)N3CCCCC3)c2)c(=O)n(C)c1=O | 12* | 13 | -7 | -2 | -10 | -1 | -1 | -2
CC(C)(O)[C@H]1Cc2cc3ccc(=O)oc3cc2O1 | 9.1* | -12 | -24 | 5 | -13 | -30 | 11* | 6.2*
CCOc1ccc(C(=O)Nc2nc(C)c(C(=O)OC)s2)cc1 | 8.8* | -7 | -52 | 6 | -6 | -107 | 8.7* | 12*
